The target of assay [1] is Platelet-derived growth factor receptor alpha (Homo sapiens) (UniProt P16234). Particulars: at 10 µM.
Assay [2] concerns the target Platelet-derived growth factor receptor beta (Homo sapiens) (UniProt P09619). Particulars: at 1 µM.
The target is the same in assay [3]. The following applies: at 10 µM.
In assay [4] the target is T1, 3-phosphoinositide-dependent protein kinase 1 (Homo sapiens) (UniProt O15530).
T1 sequence (whole entry): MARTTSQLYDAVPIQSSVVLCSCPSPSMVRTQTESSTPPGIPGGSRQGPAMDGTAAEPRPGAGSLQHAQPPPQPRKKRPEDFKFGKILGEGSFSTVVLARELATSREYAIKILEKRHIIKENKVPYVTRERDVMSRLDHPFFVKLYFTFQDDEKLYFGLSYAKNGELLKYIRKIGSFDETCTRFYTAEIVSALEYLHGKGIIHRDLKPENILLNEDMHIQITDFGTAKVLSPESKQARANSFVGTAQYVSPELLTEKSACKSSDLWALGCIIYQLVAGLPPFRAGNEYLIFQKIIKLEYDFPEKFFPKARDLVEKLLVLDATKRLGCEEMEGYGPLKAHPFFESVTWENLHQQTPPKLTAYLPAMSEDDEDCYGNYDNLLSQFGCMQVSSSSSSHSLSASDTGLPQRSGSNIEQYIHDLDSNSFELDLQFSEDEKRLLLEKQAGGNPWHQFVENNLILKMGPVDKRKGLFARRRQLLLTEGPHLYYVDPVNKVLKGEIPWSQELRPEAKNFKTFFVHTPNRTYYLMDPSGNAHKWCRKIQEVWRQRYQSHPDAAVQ
Particulars: at 1 µM.

Assay [5] has as its target T1, 3-phosphoinositide-dependent protein kinase 1 (Homo sapiens). Particulars: at 10 µM.
Assay [6] concerns the target cAMP-dependent protein kinase catalytic subunit alpha (Homo sapiens) (UniProt P17612). Particulars: at 1 µM.
The target of assay [7] is RAC-alpha serine/threonine-protein kinase (Homo sapiens) (UniProt P31749). Particulars: at 1 µM.
For assay [8] the target is unchanged. The following applies: at 10 µM.
In assay [9] the target is RAC-gamma serine/threonine-protein kinase (Homo sapiens) (UniProt Q9Y243). The following applies: at 1 µM.
For assay [10] the target is unchanged. Particulars: at 10 µM.
Assay [11] addresses Protein kinase C alpha type (Homo sapiens) (UniProt P17252). Particulars: at 1 µM.
The target is the same in assay [12]. The following applies: at 10 µM.
Assay [13] addresses Protein kinase C beta type (Homo sapiens) (UniProt P05771). Particulars: at 1 µM.
Assay [14] shares this target. Particulars: at 10 µM.
Assay [15] shares this target. The following applies: at 1 µM. This is another data set of the same source.
The target is the same in assay [16]. The following applies: at 10 µM. This is another data set of the same source.
The target of assay [17] is Protein kinase C gamma type (Homo sapiens) (UniProt P05129). Particulars: at 1 µM.
Assay [18] shares this target. The following applies: at 10 µM.
Assay [19] has as its target Protein kinase C delta type (Homo sapiens) (UniProt Q05655). Particulars: at 1 µM.
Assay [20] deals with cAMP-dependent protein kinase catalytic subunit alpha (Homo sapiens) (UniProt P17612). The following applies: at 10 µM.

Sequence of Protein kinase C delta type (Homo sapiens) (Q05655 whole entry, looked up): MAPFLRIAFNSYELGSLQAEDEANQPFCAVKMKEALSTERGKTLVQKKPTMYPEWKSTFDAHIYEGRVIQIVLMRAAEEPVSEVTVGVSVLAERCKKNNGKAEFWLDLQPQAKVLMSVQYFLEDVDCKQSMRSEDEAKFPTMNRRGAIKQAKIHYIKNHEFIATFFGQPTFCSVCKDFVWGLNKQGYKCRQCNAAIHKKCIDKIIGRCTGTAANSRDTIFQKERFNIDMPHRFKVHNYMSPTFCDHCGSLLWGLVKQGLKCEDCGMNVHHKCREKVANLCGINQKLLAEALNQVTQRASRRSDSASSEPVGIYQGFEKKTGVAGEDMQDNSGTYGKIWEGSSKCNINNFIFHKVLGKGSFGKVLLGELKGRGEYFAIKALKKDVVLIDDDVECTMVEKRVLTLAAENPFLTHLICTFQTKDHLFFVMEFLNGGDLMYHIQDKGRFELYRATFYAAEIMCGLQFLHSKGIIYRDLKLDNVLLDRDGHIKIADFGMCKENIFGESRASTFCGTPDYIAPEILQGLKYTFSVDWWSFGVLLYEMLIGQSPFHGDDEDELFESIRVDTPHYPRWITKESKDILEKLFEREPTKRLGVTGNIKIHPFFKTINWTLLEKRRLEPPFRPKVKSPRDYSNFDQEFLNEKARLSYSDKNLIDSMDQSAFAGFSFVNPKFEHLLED
Sequence of RAC-alpha serine/threonine-protein kinase (Homo sapiens) (P31749 whole entry): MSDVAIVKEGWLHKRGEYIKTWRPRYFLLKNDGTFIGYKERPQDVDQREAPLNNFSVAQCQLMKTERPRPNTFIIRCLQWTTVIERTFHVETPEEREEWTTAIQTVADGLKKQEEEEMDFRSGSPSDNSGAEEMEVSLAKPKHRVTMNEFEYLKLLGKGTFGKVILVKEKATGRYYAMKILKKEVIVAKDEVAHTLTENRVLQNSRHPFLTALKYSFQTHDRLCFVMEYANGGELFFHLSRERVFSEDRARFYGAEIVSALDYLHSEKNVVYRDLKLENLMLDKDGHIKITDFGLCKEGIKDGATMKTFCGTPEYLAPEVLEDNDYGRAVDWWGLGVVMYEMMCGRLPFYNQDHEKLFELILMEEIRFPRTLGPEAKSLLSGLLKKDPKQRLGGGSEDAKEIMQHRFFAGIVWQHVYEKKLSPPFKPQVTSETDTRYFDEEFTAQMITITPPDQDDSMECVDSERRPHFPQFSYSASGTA
Sequence of Protein kinase C beta type (Homo sapiens) (P05771 2-671 limits assumed): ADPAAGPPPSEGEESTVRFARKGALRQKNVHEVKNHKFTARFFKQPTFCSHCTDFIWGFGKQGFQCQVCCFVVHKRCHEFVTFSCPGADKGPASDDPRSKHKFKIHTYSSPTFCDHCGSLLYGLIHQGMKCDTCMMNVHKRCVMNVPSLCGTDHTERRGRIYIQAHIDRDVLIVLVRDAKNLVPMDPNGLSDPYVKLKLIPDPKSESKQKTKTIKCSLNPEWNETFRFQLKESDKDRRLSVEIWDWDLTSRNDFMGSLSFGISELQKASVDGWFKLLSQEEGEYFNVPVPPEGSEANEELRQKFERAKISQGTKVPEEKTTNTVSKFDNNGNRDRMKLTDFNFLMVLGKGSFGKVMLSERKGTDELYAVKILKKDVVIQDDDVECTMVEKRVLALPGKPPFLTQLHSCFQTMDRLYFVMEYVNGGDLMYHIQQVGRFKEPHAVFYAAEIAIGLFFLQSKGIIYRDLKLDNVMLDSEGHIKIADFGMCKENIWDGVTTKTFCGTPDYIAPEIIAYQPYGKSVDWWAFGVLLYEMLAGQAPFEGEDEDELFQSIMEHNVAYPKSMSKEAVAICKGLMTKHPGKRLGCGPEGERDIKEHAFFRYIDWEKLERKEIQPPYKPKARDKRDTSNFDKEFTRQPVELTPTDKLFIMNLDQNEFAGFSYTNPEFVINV
Sequence of Platelet-derived growth factor receptor alpha (Homo sapiens) (P16234 whole entry): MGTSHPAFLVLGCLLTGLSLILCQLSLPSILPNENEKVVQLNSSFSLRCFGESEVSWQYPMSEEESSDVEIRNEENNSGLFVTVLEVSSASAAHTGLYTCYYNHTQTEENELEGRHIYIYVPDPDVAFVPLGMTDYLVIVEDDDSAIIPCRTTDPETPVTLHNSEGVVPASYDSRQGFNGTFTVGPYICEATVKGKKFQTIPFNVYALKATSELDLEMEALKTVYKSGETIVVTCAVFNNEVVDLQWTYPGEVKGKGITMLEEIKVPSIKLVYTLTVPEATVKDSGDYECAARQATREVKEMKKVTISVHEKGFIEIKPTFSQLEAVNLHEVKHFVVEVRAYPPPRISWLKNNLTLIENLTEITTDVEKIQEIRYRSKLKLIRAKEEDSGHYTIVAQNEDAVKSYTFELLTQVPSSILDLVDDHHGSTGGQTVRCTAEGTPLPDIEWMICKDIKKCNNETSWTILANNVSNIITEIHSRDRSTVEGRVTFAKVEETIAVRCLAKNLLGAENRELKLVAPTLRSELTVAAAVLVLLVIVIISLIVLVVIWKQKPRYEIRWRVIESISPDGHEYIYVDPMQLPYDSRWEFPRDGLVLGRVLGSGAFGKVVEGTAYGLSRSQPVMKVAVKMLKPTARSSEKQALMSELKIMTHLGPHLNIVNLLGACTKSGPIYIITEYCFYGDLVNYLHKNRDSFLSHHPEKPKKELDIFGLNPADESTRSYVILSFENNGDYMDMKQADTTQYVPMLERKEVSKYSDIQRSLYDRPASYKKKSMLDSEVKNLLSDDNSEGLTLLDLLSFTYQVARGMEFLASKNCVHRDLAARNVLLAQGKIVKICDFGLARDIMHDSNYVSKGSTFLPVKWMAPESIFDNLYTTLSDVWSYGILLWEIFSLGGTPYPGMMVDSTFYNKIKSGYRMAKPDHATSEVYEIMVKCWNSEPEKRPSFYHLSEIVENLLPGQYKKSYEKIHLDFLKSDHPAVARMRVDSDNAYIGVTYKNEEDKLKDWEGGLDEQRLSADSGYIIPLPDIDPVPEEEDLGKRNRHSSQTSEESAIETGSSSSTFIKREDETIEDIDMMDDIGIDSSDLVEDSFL
Sequence of RAC-gamma serine/threonine-protein kinase (Homo sapiens) (Q9Y243 whole entry): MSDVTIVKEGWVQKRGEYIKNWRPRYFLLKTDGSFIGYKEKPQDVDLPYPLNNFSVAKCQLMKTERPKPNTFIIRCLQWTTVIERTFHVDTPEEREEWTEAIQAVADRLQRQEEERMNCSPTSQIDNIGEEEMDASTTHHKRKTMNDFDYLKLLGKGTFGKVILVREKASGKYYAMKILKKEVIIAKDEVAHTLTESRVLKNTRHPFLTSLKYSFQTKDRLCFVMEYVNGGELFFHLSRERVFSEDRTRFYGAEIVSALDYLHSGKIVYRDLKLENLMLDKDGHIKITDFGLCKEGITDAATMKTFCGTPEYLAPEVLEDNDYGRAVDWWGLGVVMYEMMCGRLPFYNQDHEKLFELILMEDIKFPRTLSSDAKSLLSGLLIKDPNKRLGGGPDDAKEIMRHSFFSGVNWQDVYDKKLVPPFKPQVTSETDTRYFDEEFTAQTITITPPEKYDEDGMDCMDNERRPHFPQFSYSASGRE

Turning to `C[S+]([O-])c1ccc(-c2nc(-c3ccc(F)cc3)c(-c3ccncc3)[nH]2)cc1` (centres undefined), the residual activity in assay [1] came out at 108%; in [2], 120%; in [3], 120%; in [4] it was 117%; in [5], 107%; in assay [6] it was 105%. Moreover, the residual activity worked out at 102% in assay [7]; 105% in [8]; 117% in [9]; 75% in assay [10]; 107% in assay [11]; 90% in [12]. In addition, the residual activity in [13] worked out at 101%; in [14] it was 70%; in assay [15], 104%; in assay [16], 75%; in assay [17], 104%; in assay [18], 103%. The residual activity in assay [19] was 105%.

`O=c1[nH]c2ccccc2n1C1CCN(Cc2ccc(-c3nc4cc5[nH]cnc5cc4nc3-c3ccccc3)cc2)CC1`: the residual activity was found to be 101% in assay [1]; 108% in assay [2]; 96% in assay [3]; 113% in [4]; 120% in [5]; 97% in assay [6]. The residual activity amounted to 145% in assay [20]; 98% in assay [7]; 90% in assay [8]; 118% in assay [9]; 69% in [10]; 104% in assay [11]. The residual activity in assay [12] was found to be 104%; in assay [13] it was 102%; in assay [14] it was 93%; in [15] it was 88%; in [16], 93%; in [17], 108%. The results for the residual activity in assay [18] and in assay [19] were 98% and 107%, respectively.

For the compound `O=[N+]([O-])/C=C/c1ccc2c(c1)OCO2`, the residual activity in assay [1] turned out to be 105%; in assay [2], 94%; in [3], 97%; in assay [4], 106%; in [5], 96%; in assay [6], 124%. Further, the residual activity was 100% in [7]; 110% in assay [8]; 125% in [9]; 106% in assay [10]; 111% in assay [11]; 111% in [12]. In addition, the residual activity in [13] worked out at 113%; in [16] it was 106%; in assay [17], 103%; in assay [18], 67%; in assay [19] it was 99%.

As for `NC(=O)Nc1sc(-c2ccc(F)cc2)cc1C(N)=O`, the residual activity in assay [7] turned out to be 114%; in assay [8], 109%.

As to `N/C(=N\[N+](=O)[O-])N/N=C\c1ccc(-c2cccc([N+](=O)[O-])c2)o1`, the residual activity in assay [1] was 54%; in [2] it was 100%; in assay [3] it was 60%; in assay [9] it was 77%; in [10] it was 77%; in assay [17] it was 91%. For the same compound, in assay [18], the residual activity was determined as 94%.

On to `COC(=O)[C@@]1(O)C[C@H]2O[C@]1(C)n1c3ccccc3c3c4c(c5c6ccccc6n2c5c31)C(=O)NC4`, for which the residual activity in [1] is 8%; in assay [2] it was 46%; in [3] it was 8%; in assay [4], -1%; in assay [5], 0%; in assay [6], 7%. Moreover, the residual activity in assay [20] is 3%; in [7] it was 101%; in [8], 37%; in assay [9] it was 11%; in assay [10], 3%; in assay [11], 19%. For the same compound, the residual activity in assay [12] came to 0%; in assay [13], 53%; in assay [14], 13%; in assay [15], 67%; in assay [16], 18%; in assay [17], 19%. In addition, the residual activity came to 2% in assay [18] and 18% in assay [19].

With `Cn1nc2c3c(cccc31)C(=O)c1ccccc1-2`, the residual activity came to 111% in [7] and 108% in [8].

As for `COc1ccc(S(=O)(=O)N(CCO)c2ccccc2CN(C)C/C=C/c2ccc(Cl)cc2)cc1`, the residual activity in assay [7] came to 116%; in assay [8] it was 112%.

With `Cn1cc(/C=C2\C(=O)Nc3ccc(S(N)(=O)=O)cc32)c2ccccc21`, the results for the residual activity in assay [7] and in assay [8] were 96% and 101%, respectively.

On to `CC(C)(C)n1nc(Cc2cccc3ccccc23)c2c(N)ncnc21`, for which the results for the residual activity in assay [7] and in assay [8] were 96% and 107%, respectively.

Take `O=C1c2ccccc2-c2nc3nnnn3nc21`: the residual activity in assay [1] is 111%; in assay [2], 120%; in assay [3], 111%; in [4], 121%; in assay [5] it was 116%; in assay [7], 103%. For the same compound, the residual activity in [8] is 112%; in [9], 117%; in assay [10], 100%; in assay [15], 101%.

As for `O=C(Nc1cccc(Nc2nccc(Nc3cccc(C(F)(F)F)c3)n2)c1)C1CC1`, the residual activity worked out at 103% in assay [7] and 104% in [8].

Consider `Nc1ncnc2c1c(-c1ccc(Oc3ccccc3)cc1)cn2C1CCCC1`, for which the residual activity in assay [7] amounted to 105%; in assay [8] it was 111%.

Consider `CCC(=O)Nc1ccc2ncnc(Nc3cccc(Br)c3)c2c1`, for which the residual activity in [7] is 99%; in assay [8] it was 106%.

As for `C[C@@H](N)[C@H]1CC[C@H](C(=O)Nc2ccncc2)CC1`, the residual activity in [7] amounted to 88%; in assay [8], 76%.

As for `O=C1Nc2ccccc2/C1=C1/Nc2ccccc2/C1=N\OCCC(O)CO` (centres undefined), the residual activity was 113% in assay [7] and 101% in [8].

Consider `O=C(Nc1cccc(Nc2cc(Nc3cccc(C(F)(F)F)c3)ncn2)c1)C1CC1`, for which the residual activity in assay [7] came to 96%; in assay [8], 99%.

As for `O=C(CCCc1ccc(-c2ccccc2F)cc1)Nc1ccc(O)cc1`, the values for the residual activity in assay [7] and in assay [8] were 103% and 105%, respectively.

For the compound `COc1ccc(Cl)cc1NC(=O)Nc1cc(C)nc2ccccc12`, the residual activity in [7] is 95%; in assay [8] it was 94%.

As for `COc1cc2ncnc(Nc3ccc(O)c(Br)c3)c2cc1OC`, the residual activity in assay [7] was determined as 107%; in assay [8], 105%.

In the case of `O=C1Cc2c([nH]c3ccc([N+](=O)[O-])cc23)-c2ccccc2N1`, the residual activity in assay [7] and in assay [8] was 104% in each case.

Take `COc1ccc2c(c1)c(C1=C(c3c[nH]c4ccccc34)C(=O)NC1=O)cn2CCCN(C)C`: the residual activity in assay [7] was 110%; in assay [8], 120%.

In the case of `N#C/C(=C\c1ccc(O)c(O)c1)C(=O)NCc1ccccc1`, the residual activity in [7] was 103%; in [8], 120%.

`O=C1NC(=O)/C(=C/c2ccc3c(c2)OC(F)(F)O3)S1`: the residual activity in assay [7] came to 102%; in assay [8] it was 111%.

For the compound `Cc1ccc(NC2=CC(=O)c3sc(C)nc3C2=O)cc1`, the residual activity was found to be 111% in assay [7] and 107% in assay [8].

Consider `CO[C@@H]1[C@H](N(C)C(=O)c2ccccc2)C[C@H]2O[C@]1(C)n1c3ccccc3c3c4c(c5c6ccccc6n2c5c31)C(=O)NC4`, for which the residual activity was determined as 97% in [7] and 99% in [8].

Consider `CN(C)c1ccc(/C=C2\C(=O)Nc3ccccc32)cc1`, for which the residual activity in assay [7] came out at 112%; in [8], 121%.

Take `O=c1c2ccccc2[nH]c(=S)n1CCN1CCC(=C(c2ccc(F)cc2)c2ccc(F)cc2)CC1`: the residual activity in assay [7] was 112%; in [8], 107%.

Take `CC(=O)c1ccc(N2CCOCC2)cc1O`: the residual activity in [7] worked out at 101%; in assay [8], 111%.

On to `Cc1nc2cc3nc(-c4cccs4)cnc3cc2n1C`, for which the residual activity was 100% in assay [7] and 105% in [8].

As to `COc1cc2c(cc1OC)-c1n[nH]c(Nc3cccc(F)c3)c1C2`, the residual activity in assay [7] and in assay [8] was 107% in each case.

Take `O=c1cc(-c2cccc3c2Sc2ccccc2S3)oc(N2CCOCC2)c1`: the residual activity in [7] was 99%; in assay [8], 103%.

For the compound `CCN(CC)CCCCN1c2ccccc2Oc2ccc(Cl)cc21`, the residual activity in assay [7] and in assay [8] was 104% throughout.

With `COc1cc2ncnc(Nc3ccc(Oc4ccccc4)cc3)c2cc1OC`, the residual activity is 108% in assay [7] and 107% in [8].

For `Nc1ncnc2c1cnn2-c1ccccc1`, the residual activity in assay [7] and in [8] was 96% in each case.

`CC#CC(=O)Nc1cc2c(Nc3ccc(F)c(Cl)c3)ncnc2cn1`: the residual activity in assay [7] came out at 101%; in [8], 107%.

Regarding `CC(C)(C)c1nc2c3ccc(F)cc3c3c(=O)[nH]ccc3c2[nH]1`, the residual activity in [7] was 98%; in [8], 104%.

As for `N#C/C(=C(\N)Sc1ccc(N)cc1)c1ccccc1C(F)(F)F`, the residual activity is 112% in [7] and 108% in assay [8].

On to `Nc1nc(Nc2ccc(S(N)(=O)=O)cc2)nn1C(=O)c1c(F)cccc1F`, for which the residual activity is 104% in assay [7] and 103% in assay [8].

For `CNc1cc2c(Nc3cccc(Br)c3)ncnc2cn1`, the residual activity in [7] and in assay [8] was 98% each time.

For the compound `O=Nc1c(-c2c(O)[nH]c3ccccc23)[nH]c2ccccc12`, the results for the residual activity in [7] and in assay [8] were 107% and 98%, respectively.

On to `Cc1ccc(S(=O)(=O)/C=C/C#N)cc1`, for which the residual activity came to 107% in assay [7] and 112% in assay [8].

`COc1cccc(-c2cc(=O)c3ccccc3o2)c1N`: the residual activity was 106% in [7] and 109% in [8].

Take `CO[C@H]1[C@@H](OC)C[C@H](C)[C@@H](OC)C2=CC(=O)C=C(NC(=O)/C(C)=C/C=C/[C@H](OC)[C@@H](OC(N)=O)/C(C)=C/[C@@H]1C)C2=O`: the residual activity in assay [7] was 112%; in [8] it was 114%.

Broadly, the residual activity is the signal under treatment as a percentage of the control signal.

For the origin of these results see ChEMBL document CHEMBL2218924, “A broad activity screen in support of a chemogenomic map for kinase signalling research and drug discovery” (Biochem J, 2013).
